PubChem BioAssay (NCATS)
A number with no mark means an inactive call. Records with an inconclusive call do not appear. Entries that show only a call come without a potency. The source made the active and inactive calls. Unless noted, calls follow the shape of the dose curve; as a rule, active = well fitted curve in the direction sought with a large enough effect; inconclusive = small, poorly fitted or top-dose-only effect, or another doubt; inactive = no such curve, though single readings can be large; an effect the other way counts as inactive or inconclusive.

Columns and labels:
[1] = AP1 Signaling Pathway (AID 357; active = well fitted curve in either direction with a large enough effect, not every such curve was filed as active;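 also: ME-180 reporter cells stimulated with EGF at its EC50 level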); conditions: ME-180 AP-1-bla reporter, EGF-induced, beta-lactamase ratio, 5 h; at 7.69 µM (top of the series) unless noted
Method in brief: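 In this screen, ME-180 cells in Opti-MEM with 0.5% dialyzed FBS received EC50 EGF and compound titrations for 5 h. AP-1 reporter beta-lactamase was detected via CCF4 ratio, giving AC50 for positive and negative modulators.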

[2] = biological target: Cytochrome P450 1A2 (Homo sapiens) (UniProt P05177); assay: p450-cyp1a2 (AID 410; calls by dose curve; also: potency is read from the fitted curve at half-maximal effect)
Method in brief: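 O-Demethylation of luciferin 6' methyl ether by human CYP1A2 is monitored as luciferase luminescence. Substrate sits at Km (100uM); enzyme is 20nM. Values are scaled to 57 uM furafylline as maximal inhibition.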

[3] = NFAT Signaling Pathway (AID 444; active = well fitted curve in either direction with a large enough effect, not every such curve was filed as active;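 also: carbachol stimulus at about its EC50 of 1 µM final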); conditions: Jurkat NFAT-bla M1, carbachol, beta-lactamase ratio, 5 h; at 7.69 µM (top of the series) unless noted
Method in brief: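 Read-out: CCF4 FRET ratio (460 nm/530 nm) after 1 h RT dye loading, used for %activity and AC50 from titration series. Cells: Jurkat NFAT-β-lactamase/M1 line, treated with compound plus 1 uM carbachol for 5 h, 37 °C.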

[4] = Stat Signaling Pathway (AID 446; active = well fitted curve in either direction with a large enough effect, not every such curve was filed as active;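 also: ME-180 cervical cancer cells given 40 pM IL-6 alongside compound; SIE-controlled beta-lactamase reporter measured as 460/530 nm FRET emission ratio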); conditions: ME-180 (cervical carcinoma) SIE beta-lactamase reporter, IL-6 stimulated, 5 h; at 7.69 µM (top of the series) unless noted
Method in brief: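 FRET read-out (405 nm excitation, 460/530 nm emission) of a beta-lactamase reporter under a STAT-inducible element in ME-180 cervical carcinoma cells. Cells with compound receive 40 pM IL-6 for 5 h. Values are normalised to AC90 stimulation and AC90 JAK-inhibitor controls.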

[5] = biological target: Glucocorticoid receptor (Homo sapiens) (UniProt P04150); assay: GR-GFP Redistribution (AID 450;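 active = compounds whose dose series gives a full or clear partial fitted curve of increased nuclear translocation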; also: potency is read from the fitted curve at half-maximal effect); conditions: U2OS GR-GFP nuclear translocation, laser cytometry, 2 h
Glucocorticoid receptor (Homo sapiens), sequence (P04150 whole entry, looked up, the tested form may be a part): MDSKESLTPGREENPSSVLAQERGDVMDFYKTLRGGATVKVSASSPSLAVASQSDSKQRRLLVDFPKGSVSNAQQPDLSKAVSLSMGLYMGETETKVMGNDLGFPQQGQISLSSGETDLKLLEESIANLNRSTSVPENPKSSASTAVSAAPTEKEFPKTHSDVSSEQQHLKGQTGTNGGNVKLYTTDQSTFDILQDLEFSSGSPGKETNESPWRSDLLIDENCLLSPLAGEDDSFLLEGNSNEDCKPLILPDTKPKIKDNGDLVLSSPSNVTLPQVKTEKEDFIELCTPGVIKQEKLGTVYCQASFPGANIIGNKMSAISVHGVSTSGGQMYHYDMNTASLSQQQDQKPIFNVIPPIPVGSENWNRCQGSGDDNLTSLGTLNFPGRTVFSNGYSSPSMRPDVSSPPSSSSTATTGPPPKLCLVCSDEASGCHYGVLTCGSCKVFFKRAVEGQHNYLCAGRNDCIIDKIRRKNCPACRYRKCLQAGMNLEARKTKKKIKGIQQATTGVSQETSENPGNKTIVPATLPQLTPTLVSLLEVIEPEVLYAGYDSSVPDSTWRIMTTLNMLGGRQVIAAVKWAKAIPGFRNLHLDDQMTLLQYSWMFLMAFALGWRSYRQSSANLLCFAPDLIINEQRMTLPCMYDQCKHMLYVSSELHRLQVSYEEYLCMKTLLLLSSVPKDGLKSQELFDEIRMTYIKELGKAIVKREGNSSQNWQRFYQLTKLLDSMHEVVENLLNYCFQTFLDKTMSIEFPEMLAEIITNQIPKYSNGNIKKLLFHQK

[6] = biological target: Glucocorticoid receptor (Homo sapiens) (UniProt P04150); assay: GR-EFC Redistribution (AID 451; calls by dose curve; also: potency is read from the fitted curve at half-maximal effect); conditions: CHO-K1 GR-EFC translocation, beta-gal luminescence, 2 h
Method in brief: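 Translocation of GR-ED fusion to nuclear EA restores b-gal, read by luminescence after 1 h room-temperature detection. Engineered CHO-K1 biosensor cells, 1,000/well, exposed 2 h at 37 C to titrations up to 46 uM final.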

[7] = biological target: Mitogen-activated protein kinase 10 (Mus musculus) (UniProt Q61831); assay: JNK3 AlphaScreen Assay (AID 530; active = well fitted curve in either direction with a large enough effect, not every such curve was filed as active;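 also: kinase came from lysate of stimulated human HepG2 cells; signal reports phosphorylation of biotinylated GST-cJun 1-79 at Ser73 with 10 µM ATP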)
Method in brief: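 qHTS titrations with 15 min compound pre-incubation before adding ATP (10 uM final). Read-out: AlphaScreen of Ser73-phosphorylated biotin-GST-cJun using HepG2 lysate JNK3 activated by IL-1β and TNFα.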

[8] = biological target: 3',5'-cyclic-AMP phosphodiesterase 4B (Homo sapiens) (UniProt Q07343); assay: qHTS Assay for Inhibitors of PDE-IV (AID 607; active = well fitted activation curve with a large enough effect in the main read-out, with a control signal flat, not every such curve was filed as active)
Method in brief: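 Cell-based read-out of cAMP via a modified cyclic nucleotide-gated channel and membrane potential dye (535/590 nm) in HEK293 cells expressing PDE4 endogenously. Compounds tested up to 22.9 uM final; 100 uM RO 20-1724 reference.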

[9] = biological target: Guanine nucleotide-binding protein G(i) subunit alpha-1 (Homo sapiens) (UniProt P63096); assay: qHTS Assay for Inhibitors of RGS12 GoLoco Motif Activity (Green Fluorophore) (AID 879);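 also: negative values mean loss of peptide binding seen as reduced polarization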
Guanine nucleotide-binding protein G(i) subunit alpha-1 (Homo sapiens), sequence (P63096 whole entry, looked up): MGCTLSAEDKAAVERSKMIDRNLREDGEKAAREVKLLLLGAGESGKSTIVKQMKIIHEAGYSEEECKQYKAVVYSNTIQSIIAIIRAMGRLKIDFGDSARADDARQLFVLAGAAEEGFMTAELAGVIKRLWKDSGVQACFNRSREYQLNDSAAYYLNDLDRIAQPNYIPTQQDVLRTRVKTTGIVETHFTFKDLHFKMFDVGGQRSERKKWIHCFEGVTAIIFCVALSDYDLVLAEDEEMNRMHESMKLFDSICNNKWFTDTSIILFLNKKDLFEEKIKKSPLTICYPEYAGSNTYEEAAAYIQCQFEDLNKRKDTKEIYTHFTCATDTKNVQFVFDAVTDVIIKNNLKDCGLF
Method in brief: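 A drop in FITC polarization marked displacement of the FITC-tagged RGS12 GoLoco peptide (10 nM) from Gαi1 (50 nM). Compounds were incubated 10 min at room temperature in Tris pH 7.5 buffer containing 150 mM NaCl, 0.1 mM GDP and 0.05% NP40; unlabeled peptide titration served as control.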

[10] = biological target: Cytochrome P450 3A4 (Homo sapiens) (UniProt P08684); assay: qHTS Assay for Activators of Cytochrome P450 3A4 (AID 885); also: nearly all actives have a fitted effect of over 65% in size
Cytochrome P450 3A4 (Homo sapiens), sequence (P08684 whole entry, looked up): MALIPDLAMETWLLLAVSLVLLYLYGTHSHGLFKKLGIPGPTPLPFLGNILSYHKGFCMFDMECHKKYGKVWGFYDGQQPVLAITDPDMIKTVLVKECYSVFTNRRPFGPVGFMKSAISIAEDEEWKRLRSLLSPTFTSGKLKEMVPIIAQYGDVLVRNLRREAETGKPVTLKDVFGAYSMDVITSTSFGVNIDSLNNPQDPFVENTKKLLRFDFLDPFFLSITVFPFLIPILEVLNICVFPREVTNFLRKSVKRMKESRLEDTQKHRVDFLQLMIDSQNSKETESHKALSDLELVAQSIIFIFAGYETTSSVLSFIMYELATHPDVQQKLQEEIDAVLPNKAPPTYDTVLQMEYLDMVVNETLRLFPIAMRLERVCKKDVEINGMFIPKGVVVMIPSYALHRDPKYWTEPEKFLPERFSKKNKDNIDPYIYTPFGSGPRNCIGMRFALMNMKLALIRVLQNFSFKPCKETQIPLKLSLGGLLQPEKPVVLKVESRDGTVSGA
Method in brief: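 Luminescent readout of luciferin formed from 25 uM Luciferin-PPXE (KM level) by 20 nM CYP3A4 in 200 mM KPO4, with 60 min NADPH-driven reaction at room temperature after 10 min compound exposure. Ketoconazole (57 uM) defined 100% inhibition.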

[11] = qHTS Assay for Identification of Small Molecule Agonists for Thrombopoietin (TPO) Signaling Pathway (AID 917)
Method in brief: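 Cell-based luciferase reporter screen. Mouse Ba/F3 line stably expressing human TPO receptor; IL-3 removed overnight before plating. Co-treatment with compound and EC50 TPO (26 pM), 24 hrs at 37 C, then luminescence.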

[12] = biological target: Pyruvate kinase PKM (Homo sapiens) (UniProt P14618); assay: qHTS Assay for Activators of Human Muscle Pyruvate Kinase (AID 954; active = well fitted curve in the direction sought with a large enough effect, not every such curve was filed as active)
Pyruvate kinase PKM (Homo sapiens), sequence (P14618 whole entry, looked up): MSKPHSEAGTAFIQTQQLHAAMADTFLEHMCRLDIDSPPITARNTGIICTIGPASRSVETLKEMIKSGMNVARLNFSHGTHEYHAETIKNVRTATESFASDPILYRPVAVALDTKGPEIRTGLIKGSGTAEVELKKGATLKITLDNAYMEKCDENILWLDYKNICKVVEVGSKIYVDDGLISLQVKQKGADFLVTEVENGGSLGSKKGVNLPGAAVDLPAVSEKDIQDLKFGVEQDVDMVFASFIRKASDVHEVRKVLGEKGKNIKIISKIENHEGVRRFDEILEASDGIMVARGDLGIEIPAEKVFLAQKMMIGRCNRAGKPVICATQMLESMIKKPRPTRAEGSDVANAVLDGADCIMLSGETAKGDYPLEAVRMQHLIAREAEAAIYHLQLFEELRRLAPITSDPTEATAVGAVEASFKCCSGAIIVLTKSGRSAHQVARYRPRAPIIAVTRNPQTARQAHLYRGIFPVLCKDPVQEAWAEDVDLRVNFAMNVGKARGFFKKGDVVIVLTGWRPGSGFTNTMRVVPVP
Method in brief: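 ATP production by PKM2 detected via luciferase luminescence after 1 h room-temperature reaction (0.1 nM enzyme, PEP at Km 0.5 mM, ADP 0.1 mM, pH 7.2 imidazole buffer). Inhibition scaled to no-enzyme control; activation referenced to 0.3 nM enzyme wells.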

[13] = biological target: Pyruvate kinase (Leishmania mexicana) (UniProt Q27686); assay: qHTS Validation Assay for Activators of Leishmania Mexicana Pyruvate Kinase (AID 959)
Pyruvate kinase (Leishmania mexicana), sequence (Q27686 2-499 E452W): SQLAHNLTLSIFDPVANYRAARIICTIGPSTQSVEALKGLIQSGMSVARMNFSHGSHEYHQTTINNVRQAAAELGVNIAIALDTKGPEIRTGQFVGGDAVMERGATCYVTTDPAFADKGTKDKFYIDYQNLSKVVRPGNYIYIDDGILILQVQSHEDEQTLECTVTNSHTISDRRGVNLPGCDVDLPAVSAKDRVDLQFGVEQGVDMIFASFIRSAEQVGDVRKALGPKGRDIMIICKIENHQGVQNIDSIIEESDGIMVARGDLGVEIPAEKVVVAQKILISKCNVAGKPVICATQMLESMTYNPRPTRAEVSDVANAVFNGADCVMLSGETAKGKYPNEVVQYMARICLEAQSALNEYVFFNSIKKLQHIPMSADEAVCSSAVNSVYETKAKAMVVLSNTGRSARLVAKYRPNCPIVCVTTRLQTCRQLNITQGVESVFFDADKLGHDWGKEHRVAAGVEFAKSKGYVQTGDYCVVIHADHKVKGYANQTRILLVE
Method in brief: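 Luminescent ATP detection (PKLight) after a 1 h room-temperature reaction of 0.2 nM LmPYK E451W mutant with 0.5 mM PEP and 0.1 mM ADP at pH 7.2. Activity is normalized to DMSO-only control wells.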

[14] = biological target: Alpha-galactosidase A (Homo sapiens) (UniProt P06280); assay: Counterscreen for Glucocerebrosidase Inhibitors: qHTS Assay for Human alpha-Galactosidase at pH 4.5 (AID 992)
Alpha-galactosidase A (Homo sapiens), sequence (P06280 whole entry, looked up): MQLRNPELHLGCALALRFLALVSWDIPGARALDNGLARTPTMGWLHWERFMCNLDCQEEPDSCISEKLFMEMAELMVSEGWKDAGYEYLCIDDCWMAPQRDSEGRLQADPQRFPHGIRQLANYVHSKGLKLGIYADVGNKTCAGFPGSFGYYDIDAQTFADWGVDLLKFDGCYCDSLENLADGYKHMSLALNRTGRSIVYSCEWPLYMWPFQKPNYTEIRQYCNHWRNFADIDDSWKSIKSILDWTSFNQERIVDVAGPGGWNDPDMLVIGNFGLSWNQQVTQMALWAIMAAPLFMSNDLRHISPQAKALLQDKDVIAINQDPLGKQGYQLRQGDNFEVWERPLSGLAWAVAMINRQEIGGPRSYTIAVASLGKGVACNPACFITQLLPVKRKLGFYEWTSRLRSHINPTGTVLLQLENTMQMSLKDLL
Method in brief: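 Fluorogenic 1536-well qHTS at pH 4.5 (citrate, Tween-20): 2 nM enzyme, 80 uM 4-MU-alpha-galactoside, 20 min room temperature, NaOH/glycine stop. Titration 0.7 nM to 77 uM, data normalized to no-enzyme and full-activity controls, Hill-fitted AC50.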

[15] = biological target: alpha-glucosidase (Oryza sativa, rice) (UniProt Q653V4); assay: Counterscreen for Glucocerebrosidase Inhibitors: qHTS Assay for Rice alpha-Glucosidase at pH 5.0 (AID 997)
Method in brief: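 Endpoint fluorogenic assay at pH 5.0: compounds (0.7 nM to 77 uM) titrated against 4 nM rice enzyme and 400 uM 4-MU-alpha-glucoside for 20 min at room temperature; NaOH/glycine stop, read ex 365/em 440 nm, Hill-fitted AC50.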

[16] = Validation of Assay for Modulators of Lamin A Splicing (AID 1459; active = well fitted curve in the direction sought with a large enough effect in the signal ratio; the % refers to the signal ratio;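 also: cells exposed to compound for two days before reading; ratio rise marks activators and ratio drop marks inhibitors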)
Method in brief: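 HeLa S3 lamin A-EGFP/DsRed2 stable clone, 600 cells/well, Opti-MEM 2% FBS; compounds by pin tool; 48 hrs, 37 °C/5% CO2; Acumen 488 nm scan, objects 10-100 um; GFP/RFP intensity ratio.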

[17] = biological target: DNA repair nuclease/redox regulator APEX1 (Homo sapiens) (UniProt P27695); assay: qHTS Validation Assay for Inhibitors of the Human Apurinic/apyrimidinic Endonuclease 1 (APE1) (AID 1705;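 also: TAMRA fluorescence gain over two minutes as APE1 cuts a quenched THF abasic duplex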)
Method in brief: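 qHTS, 1536-well. APE1 + cpd 15 min RT → 50 nM TAMRA/BHQ-2 THF-abasic dsDNA substrate → kinetic fluorescence, 3 reads/60 s; delta(read3−read1) = reaction progress. No-enzyme buffer = negative control.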

[18] = Counterscreen for APE1 Inhibitors: Fluorescent Dye Displacement Validation Assay (AID 1707)
Method in brief: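 Counterscreen flags promiscuous DNA binders: compounds displacing ThO from duplex DNA (abasic THF site, 50 nM) reduce 540 nm emission (480 nm excitation). ThO 250 nM final; Tris-HCl pH 7.5 with NaCl, MgCl2 and Tween-20.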

[19] = biological target: Endonuclease 4 (Escherichia coli (strain K12)) (UniProt P0A6C1); assay: Counterscreen for APE1 Inhibitors: qHTS Validation Assay for Inhibitors of Endonuclease IV (AID 1708)
Method in brief: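 Incision of a double-stranded 50 nM TAMRA/BHQ-2 abasic substrate was followed kinetically (525/598 nm, reads every 60 s) after 15 min enzyme–compound preincubation with 2 nM EndoIV in pH 7.5 Tris buffer with MgCl2, DTT and Tween-20; concentration-response format.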

[20] = qHTS for differential inhibitors of proliferation of Plasmodium falciparum line 7G8 (AID 1815);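 also: parasite growth measured after three days of incubation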
[21] = qHTS for differential inhibitors of proliferation of Plasmodium falciparum line 3D7 (AID 1876);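 also: parasite growth measured after three days of culture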
[22] = qHTS for differential inhibitors of proliferation of Plasmodium falciparum line D10 (AID 1877);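 also: parasites grown with compound for 72 h before DNA staining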
[23] = qHTS for differential inhibitors of proliferation of Plasmodium falciparum line Dd2 (AID 1882); conditions: Potency: Plasmodium falciparum Dd2 proliferation inhibition; also: nearly all actives have a fitted effect of over 65% in size
Method in brief: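 SYBR Green DNA fluorescence (ex 485, em 535 nm) after overnight lysis quantifies parasite growth; compound exposure lasted 72 h at 37 C on infected red cells at 2.5% hematocrit, 0.3% parasitemia (final). Artemisinin 0.29 uM and vehicle wells define normalization.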

[24] = qHTS for differential inhibitors of proliferation of Plasmodium falciparum line HB3 (AID 1886); conditions: Potency: Plasmodium falciparum HB3 proliferation inhibition;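 also: parasites grown with compound for 72 h before SYBR Green readout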
[25] = qHTS Assay for Modulators of Human Peripheral Myelin Protein 22 (PMP22) Expression/Activity (AID 1967; active = well fitted curve in the direction sought with a large enough effect in the signal ratio; the % refers to the signal ratio)
Method in brief: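 Luminescence ratio of Pmp22 promoter-driven green luciferase to EF-alpha-driven red luciferase, in engineered mouse MSC80 Schwann cells, served as read-out. Compounds were incubated 24h; untreated cells defined 0% Activity; curves were classified by r2, magnitude and activity.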

[26] = biological target: ATP-dependent DNA helicase Q1 (Homo sapiens) (UniProt P46063); assay: qHTS Validation Assay for Inhibitors of RecQ-Like Dna Helicase 1 (RECQ1) (AID 2353)
Method in brief: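 RECQ1T1 50 nM; forked duplex (20 bp + 30-nt ss tails) 200 nM, ATP 2 mM final; pH 8.0, 2 mM MgCl2, 2.5 ug/ml poly(dI-dC); 15 min compound preincubation; discontinuous kinetic read over 2 h at RT.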

[27] = Validation screen for small molecules that induce DNA re-replication in MCF 10A normal breast cells (AID 463097); also: nearly all actives have a fitted effect of over 60% in size
Method in brief: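 Image-based qHTS: normal breast cells are incubated with compound for 48 hr, stained with Hoechst, and scanned for total nuclear fluorescence. Compounds raising the fraction of nuclei with elevated DNA content count as re-replication inducers.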

[28] = Quantitative high throughput screen for delayed death inhibitors of the malarial parasite plastid, 96 hour incubation (AID 488745);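 also: luciferase-expressing P. falciparum in erythrocytes at 2% hematocrit and 0.1% parasitemia; nearly all actives have a fitted effect of over 70% in size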
Method in brief: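 Readout is firefly luciferase luminescence from an integrated reporter in P. falciparum; lower signal marks inhibited growth. Cultures at 2% hematocrit and 0.1% parasitemia were treated with compound across two generations (96 h, 37 C, 5% CO2).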

[29] = Quantitative high throughput screen for delayed death inhibitors of the malarial parasite plastid, 48 hour incubation (AID 488752); also: nearly all actives have a fitted effect of over 65% in size
Method in brief: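 First, compound was pinned into RPMI 1640 medium containing 0.5% Albumax. Next, reporter-parasite-infected erythrocytes were added to 2% hematocrit and 0.1% parasitemia. After 48 h at 37 C under 5% CO2, luciferase detection reagent was added and luminescence read.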

[30] = biological target: M-phase phosphoprotein 8 (Homo sapiens) (UniProt Q99549); assay: qHTS Validation Assay for Inhibitors for MPP8 Chromodomain Interactions with Methylated Histone Tails (AID 488949);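 also: 50 nM MPP8 with 50 nM peptide preformed then compounds added for 30 min; AlphaScreen signal from MPP8 chromodomain bound to biotinylated H3K9me3 peptide; top concentration of the series differs between compounds; nearly all actives have a fitted effect of over 55% in size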
M-phase phosphoprotein 8 (Homo sapiens), sequence (Q99549 whole entry, looked up): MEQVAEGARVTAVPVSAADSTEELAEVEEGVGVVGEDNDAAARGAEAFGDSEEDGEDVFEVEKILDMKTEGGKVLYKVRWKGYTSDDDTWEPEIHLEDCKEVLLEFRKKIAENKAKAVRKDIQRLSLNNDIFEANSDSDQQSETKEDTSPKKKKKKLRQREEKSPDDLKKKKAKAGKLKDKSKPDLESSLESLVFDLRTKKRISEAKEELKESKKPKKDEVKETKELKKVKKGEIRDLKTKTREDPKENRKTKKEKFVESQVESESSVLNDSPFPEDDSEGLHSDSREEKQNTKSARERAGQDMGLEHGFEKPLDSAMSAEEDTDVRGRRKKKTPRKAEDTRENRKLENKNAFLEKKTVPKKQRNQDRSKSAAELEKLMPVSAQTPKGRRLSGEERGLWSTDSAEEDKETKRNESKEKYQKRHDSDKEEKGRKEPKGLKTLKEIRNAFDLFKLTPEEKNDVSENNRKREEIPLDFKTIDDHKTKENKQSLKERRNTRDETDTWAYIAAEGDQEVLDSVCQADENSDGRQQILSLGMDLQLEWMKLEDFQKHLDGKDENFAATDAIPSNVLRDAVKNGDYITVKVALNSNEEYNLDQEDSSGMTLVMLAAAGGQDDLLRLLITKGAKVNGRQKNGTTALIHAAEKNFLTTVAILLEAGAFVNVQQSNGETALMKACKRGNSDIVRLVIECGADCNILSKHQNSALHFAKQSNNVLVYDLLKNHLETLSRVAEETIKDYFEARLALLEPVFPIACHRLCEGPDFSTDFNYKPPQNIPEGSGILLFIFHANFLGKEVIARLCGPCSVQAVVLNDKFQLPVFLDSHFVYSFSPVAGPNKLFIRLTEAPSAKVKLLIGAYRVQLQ
Method in brief: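 50 nM MPP8 + 50 nM b-H3K9me3 peptide, PBS pH 7.4/0.01% Tween-20, 30 min RT; + cpd 30 min RT; + AlphaScreen donor/Ni-chelate acceptor beads 10 ug/mL final, 30 min dark; luminescence read.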

[31] = biological target: Thyrotropin receptor (Homo sapiens) (UniProt P16473); assay: qHTS Assay for Antagonists of the Thyroid Stimulating Hormone Receptor (AID 488980)
Method in brief: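 Readout is cAMP by HTRF competition between cellular cAMP and cAMP-d2 for a cryptate-labelled antibody. Antagonism was assessed in TSHR-transfected HEK293 cells stimulated with 4 nM TSH (EC80, final) in the presence of RO 20-1724.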

[32] = biological target: Thyrotropin-releasing hormone receptor (Homo sapiens) (UniProt P34981); assay: qHTS for Small Molecule Agonists and Allosteric Enhancers of Human TRH Receptor: Validation Screen for Agonists (AID 493127;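 active = calcium activation more than 3 SD above the typical response in the agonist read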;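 also: intracellular calcium rise by fluo-8 fluorescence before TRH EC20 addition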); conditions: TRH receptor agonist cell assay; at 2 µM; hits give high values
Thyrotropin-releasing hormone receptor (Homo sapiens), sequence (P34981 whole entry, looked up): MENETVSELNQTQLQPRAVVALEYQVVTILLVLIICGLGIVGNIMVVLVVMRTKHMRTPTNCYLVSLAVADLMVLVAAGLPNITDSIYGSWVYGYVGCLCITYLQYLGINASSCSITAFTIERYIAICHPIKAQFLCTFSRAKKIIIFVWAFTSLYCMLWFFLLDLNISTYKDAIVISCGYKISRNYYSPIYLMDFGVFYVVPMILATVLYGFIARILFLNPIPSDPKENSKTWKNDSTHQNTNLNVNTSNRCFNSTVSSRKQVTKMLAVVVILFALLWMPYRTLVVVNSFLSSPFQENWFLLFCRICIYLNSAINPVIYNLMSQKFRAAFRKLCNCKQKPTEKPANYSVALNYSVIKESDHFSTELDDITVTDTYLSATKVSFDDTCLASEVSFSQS
Method in brief: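 Compounds are added by online pintool to dye-loaded TRHR cells while fluorescence is recorded every second. A rise in calcium signal during the agonist read marks activation; a later 10 nM TRH addition (EC20) serves the separate enhancer mode.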

[33] = biological target: Galactokinase (Homo sapiens) (UniProt P51570); assay: qHTS Validation Assay for Inhibitors of Human Galactokinase (GALK) (AID 493189)
Galactokinase (Homo sapiens), sequence (P51570 whole entry, looked up): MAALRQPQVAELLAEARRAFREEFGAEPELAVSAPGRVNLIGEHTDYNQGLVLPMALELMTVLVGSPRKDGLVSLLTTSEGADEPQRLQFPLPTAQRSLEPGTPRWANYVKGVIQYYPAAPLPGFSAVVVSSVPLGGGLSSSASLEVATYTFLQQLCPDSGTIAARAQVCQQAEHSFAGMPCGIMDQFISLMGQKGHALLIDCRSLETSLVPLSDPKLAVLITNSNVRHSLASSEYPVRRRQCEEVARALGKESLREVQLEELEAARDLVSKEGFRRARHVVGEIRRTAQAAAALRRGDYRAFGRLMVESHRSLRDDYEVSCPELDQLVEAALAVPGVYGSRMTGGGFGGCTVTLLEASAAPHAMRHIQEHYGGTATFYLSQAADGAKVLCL
Method in brief: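 5 nM GALK / 100 uM galactose / 35 uM ATP, 20 mM HEPES pH8.0, 5 mM MgCl2, 60 mM NaCl, 1 mM DTT, 0.01% BSA (final). RT 1 h; Kinase-Glo Plus luminescence.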

[34] = Validation screen for small molecules that induce DNA re-replication in SW480 colon adenocarcinoma cells (AID 504364)
Method in brief: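 Image-based qHTS: compounds were incubated with SW480 cells for 48 hr, nuclei stained with Hoechst, and per-nucleus fluorescence intensity scanned to flag cells with excess DNA content.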

## CCSC(N)=Nc1ccc(C(F)(F)F)cc1
[1]
  activity change, negative = inhibition: -5.3% [at 38 µM]
[2]
  Potency: 2.51 µM (active)
[3]
  activity change, negative = inhibition: 0.554% [at 38 µM]
[4]
  activity, negative = inhibition: 13.4% [at 38 µM]
[5]
  Potency: > 46 µM
[6]
  Potency: > 46 µM
[7]
  outcome: inactive
[8]
  Potency: inactive
[9]
  outcome: inactive
[10]
  Potency: inactive
[11]
  outcome: inactive
[12]
  outcome: inactive
[13]
  outcome: inactive
[14]
  outcome: inactive
[15]
  outcome: inactive
[16]
  outcome: inactive
[17]
  Potency: inactive
[18]
  Potency: inactive
[19]
  outcome: inactive
[20]
  Potency: inactive
[21]
  Potency: inactive
[22]
  Potency: inactive
[23]
  Potency: inactive
[24]
  Potency: inactive
[25]
  outcome: inactive
[26]
  Potency: inactive
[27]
  outcome: inactive
[28]
  Potency: inactive
[29]
  Potency: inactive
[30]
  Potency: inactive
[31]
  outcome: inactive
[32]
  activation: -5.5%
[33]
  outcome: inactive
[34]
  outcome: inactive
